# Among all 6,200 compounds or so, about 2,900 (47%) were called active. The set was probably picked from earlier hits. The list shows a part of the results. Unmarked numbers belong to inactive results. Cut-off read from the data, not from the text of the source: active = inhibition above about 50%; inactive = the rest.
# Test: Mycobacterium tuberculosis growth inhibition, primary screen (AID 1259343)
# Conditions: inhibition: at 10 µM, stronger effect = higher value; outcome: 10 uM
row,Compound,inhibition
1,O=C(NCC1CC1)c1csc(N2CCN(Cc3ccc(Cl)cc3)C2=O)n1,33.3%
2,Brc1ccc(CSc2nc3ncccc3[nH]2)cc1,34%
3,CC(=O)NS(=O)(=O)c1ccc(N)cc1,60.2% (active)
4,Cc1ccc2nc(/C(Cl)=C/c3cccc(OCc4cccc(C#N)c4)c3)cc(=O)n2c1,32.1%
5,Cc1ccccc1N1CCN(Cc2cc(C#CCO)cs2)C(C)C1 (stereo not drawn),-56.2%
6,c1ccc(-c2noc3nc(OCc4ccccn4)ccc23)cc1,50.7% (active)
7,O=C(CCC1CCN(C(=O)CCc2ccccc2)CC1)Nc1ccc2c(c1)OCCO2,0.33%
8,CCc1c(C)nc(-n2nc(C)cc2NC(=O)Cc2cccc3ccccc23)[nH]c1=O,98.5% (active)
9,CCCN(C)C(=O)c1ccc2c(c1)C(=O)N(c1ccc(OCC)cc1)C2=O,21.7%
10,Cc1c(C2CCN(CCc3ccccc3)CC2)noc1-c1ccc(Cl)cc1,88.1% (active)
11,C[C@@H]1[C@H]2C[C@@H](C[C@H]1NC(=O)c1ccc(Nc3cccc(C(F)(F)F)c3)nc1)C2(C)C,6.48%
12,O=C(O)c1csc(-c2ccc(Cl)cc2Cl)n1,39.2%
13,N#Cc1c(Cl)nsc1NCCC1CC2CCC1C2 (stereo not drawn),96.1% (active)
14,CC(NS(=O)(=O)c1ccc(Cl)c(C(F)(F)F)c1)C1CC2CCC1C2 (stereo not drawn),inactive
15,CC1Oc2ccccc2OC1C(=O)NCCOc1ccc2ccccc2c1 (stereo not drawn),29.2%
16,COc1cccc(Nc2nc(C(N)COCc3ccccc3)cs2)n1 (stereo not drawn),64.3% (active)
17,Clc1ccc(Cl)c(SCCSc2ncn[nH]2)c1,23.3%
18,CSC(c1ccc(O)cc1)=[N+]1CCOCC1,99.3% (active)
19,OCC1(CCCc2ccccc2)CCN(Cc2cc(Cl)ccc2O)CC1,38.5%
20,CCCCc1ccc(N2C(N)=CS/C2=C(/C#N)S(=O)(=O)c2ccccc2)cc1,89.6% (active)
21,COCC(=O)N1CCC(C(=O)Nc2ccc(-c3cccc(C)c3)cc2)CC1,inactive
22,Cc1sc2nc[nH]c(=S)c2c1-c1ccccc1,87.7% (active)
23,CCc1ccc(CN(C)C(=O)NCCC2CCCC2)cc1,99.2% (active)
24,COc1ccc(C=Nn2c(-c3ccc(Cl)cc3)csc2=N)cc1,60.1% (active)
25,c1ccc(Cn2nnc3c(Sc4ncco4)ncnc32)cc1,68.9% (active)
26,CCCNC(=O)COc1c(Cl)cc(Cl)c2ccc(C)nc12,72.1% (active)

row,Compound,inhibition
1,CSCCCNC(=O)c1ccc(-c2ccc(F)cc2)s1,2.44%
2,COCCCNc1ncnc2c1c(-c1ccccc1)cn2-c1ccc(F)cc1,98.3% (active)
3,Fc1ccc(-c2nnn(CCCc3n[nH]c(Cc4ccccc4)n3)n2)cc1,37.6%
4,Cc1nc(N)sc1N=Nc1ccc(Br)cc1,23.2%
5,CCCCOc1ccc(C(=O)Nc2cc(C)nn2-c2nc(C)c(C)c(=O)[nH]2)cc1,16.8%
6,Cc1cc(C(=O)Nc2ccc3c(c2)OC2(CCCC2)O3)c(C)o1,56% (active)
7,Cc1ccccc1CNCc1cn(-c2ccccc2)nc1-c1ccc2c(c1)OCO2,60.9% (active)
8,CCOc1ccc(Oc2ccc(NC(=O)c3ccc(C)s3)cc2)cc1,44.9%
9,Nc1nc(-c2ccc(I)cc2)cs1,inactive
10,O=C(NC1CCCC1)c1occc1COc1ccccc1,60.1% (active)
11,O=C(NCC1CCCO1)C12CC3CC(CC(C3)C1)C2 (stereo not drawn),81.2% (active)
12,O=C(Nc1ccc(Cl)cc1)N1CCC1c1ccccc1F (stereo not drawn),-6.67%
13,Cc1[nH]c2ccccc2c1N=Nc1cccc2ccccc12,-9.25%
14,O=S(N1CCc2ccccc2C1)C12CC3CC(CC(C3)C1)C2 (stereo not drawn),80.3% (active)
15,CC(C)c1ccc(Nc2nccc3c2ncn3Cc2ccccc2)cc1,73% (active)
16,Fc1cccc(CN2CCN(Cc3ccc(-c4cccnc4)cc3)CC2)c1,46.7%
17,Cc1ccc(NC(=O)CSc2nc(CC(=O)NCCC3=CCCCC3)cs2)cc1,81.6% (active)
18,O=C(NCc1cccc(COCc2ccco2)c1)c1ccccc1,14.8%
19,CN(C)c1ccc(C=NNC2=Nc3cccc4cccc2c34)cc1,18.6%
20,COc1ccc(NC(=O)c2sc(=O)n(Cc3ccc(OC(F)(F)F)cc3)c2C)cc1,55.9% (active)
21,CN1c2ccccc2-c2nc3ccccc3n2C1c1ccco1 (stereo not drawn),24.8%
22,CC(C)(C)c1csc(NC(=O)CC2OCCc3ccsc32)n1 (stereo not drawn),22.8%
23,Cc1ccc(-n2c(Cl)c(Cl)nc(Cl)c2=O)cc1,102% (active)
24,CN(C)c1ccc(C=NC2=NN(c3ccccc3)CC2)cc1,90.3% (active)
25,C=CCn1cnc2c(c1=O)c1nc3ccccc3nc1n2CCC(C)C,12.7%
26,CCC(C)C(=O)Nc1nc(-c2ccc(OC)c(F)c2)cs1 (stereo not drawn),0.73%

row,Compound,inhibition
1,CCOC(=O)C1(Cc2ccc(Cl)cc2)CCN(Cc2cccc3nonc23)CC1,78.1% (active)
2,Fc1ccccc1-c1nnc(-c2ccc3c(c2)OCO3)o1,-0.93%
3,Brc1cnn(Cc2nnc(-c3ccco3)o2)c1,-27.3%
4,CCCCC(CC)COCCCNC(=O)c1ccc(-c2ccc3c(c2)OCO3)s1 (stereo not drawn),89.3% (active)
5,O=S(=O)(c1cccc(Cl)c1Cl)N1CCc2sccc2C1,17.2%
6,Cc1cc(C)cc(C(=O)Nc2cc(C)nn2-c2nc(C)cc(=O)[nH]2)c1,100% (active)
7,Cc1ccc(SCCC(=O)Nc2nnc(-c3cc(C)ccc3C)o2)cc1,74.8% (active)
8,COc1ccc(C2CC(=O)C3=C(C2)NC(C)=C(C#N)C3c2ccc(Cl)c(Cl)c2)cc1 (stereo not drawn),-9.69%
9,C=CCN(Cc1ccc(Cl)s1)C(=O)CSc1nnc(-c2ccc(C)cc2)o1,21.2%
10,COc1cc(C(=O)Nc2cc(C)cc(C)c2)cc(Cl)c1O,-11.6%
11,CC(O)CNc1ncnc2c1c(-c1ccccc1)cn2-c1ccc(Cl)cc1 (stereo not drawn),99.4% (active)
12,COc1ccccc1-c1noc2nc(OCc3ccccc3)ccc12,95.3% (active)
13,Cc1csc(NC(=O)c2ccnc(N(C)C)c2)n1,-4.65%
14,CN(Cc1ccc(-c2ccc(Cl)cc2)o1)C(=O)CNC(=O)c1ccccc1,72.2% (active)
15,O=C(N/N=C1/CCSc2c(F)cccc21)c1ccccc1,38%
16,CCCNC(=O)CSc1nc2ccccc2o1,-21.7%
17,Clc1ccc(CN2CCN(Cc3cnc(CC4CCCC4)[nH]3)CC2)cc1,84.3% (active)
18,c1ccc(CSc2ncnc3c2nnn3Cc2ccccc2)cc1,-43.1%
19,Cc1noc(-c2cc(Br)cc(Br)c2O)n1,101% (active)
20,COCCNC(=O)c1cc(-c2ccc(Cl)cc2)on1,60% (active)
21,Nc1ccc2oc(CCc3ccccc3)nc2c1,33%
22,COc1ccc(C=C2N=C(c3cccc(F)c3)OC2=O)cc1,3.76%
23,c1cncc(-c2nc(N3CCCC4CCCCC43)c3ccccc3n2)c1 (stereo not drawn),-13.1%
24,O=C(Nc1nccs1)c1ccc(COc2ccc(F)cc2)o1,29.5%
25,COc1cccc(-c2ccc(=O)n(Cc3cccc(F)c3)n2)c1,22.1%
26,CC(NC(=O)COC(=O)c1ccccc1O)c1cccs1 (stereo not drawn),88.8% (active)

row,Compound,inhibition
1,CN(C(=O)CSc1nc2sc3c(c2c(=O)n1C)CCCC3)C1CCCCC1,18.9%
2,CC(C)CC(=O)Nc1nnc(C(C)(C)C)s1,17.4%
3,Cc1cc(NC(=O)c2ccc(F)c(F)c2)n(-c2nc3c(c(=O)[nH]2)CCC3)n1,-20.9%
4,CN(CCO)CC(O)Cn1c2ccc(Br)cc2c2cc(Br)ccc21 (stereo not drawn),69.2% (active)
5,Cc1nc(-n2nc(-c3cccs3)cc2NC(=O)c2ccc(F)cc2)[nH]c(=O)c1C,99.3% (active)
6,Cc1ccn2c(=O)nc(SCc3ccc(Br)cc3)nc2c1,1.95%
7,CC(=O)c1ccc(N2CCCC2)cc1OCc1cccc(C)c1,36.7%
8,CN(Cc1nc(COc2ccccc2)no1)CC1Cc2ccccc2O1 (stereo not drawn),53.6% (active)
9,Cc1c(Cl)ccc2sc(N3CCNCC3)nc12,90.2% (active)
10,CCCCCCCCNC(C)C(O)c1ccc(SC(C)C)cc1 (stereo not drawn),3.63%
11,N#Cc1ccc(CNc2ccc(F)cc2Cl)cc1,-56.2%
12,Cc1c2ccccc2[nH]c2c1oc1cc(=O)ccc12,97.4% (active)
13,COc1cc(Cc2cnc(N)nc2N)cc(OC)c1OC,98.3% (active)
14,Fc1ccc(OCc2nnc(-c3ccc(Br)cc3)o2)cc1,-26.1%
15,COCCn1c(SCCc2ccccc2)nc2cc(Cl)ccc2c1=O,15.5%
16,COc1ccc(-n2nnnc2SCCOc2ccc(Br)cc2)cc1,inactive
17,O=S(=O)(C1=Cc2ccccc2CC1)N1CCC2CCCCC2C1 (stereo not drawn),21.1%
18,Cc1cc(NC(=O)Cc2cc(-c3ccc4c(c3)CC(C)O4)on2)no1 (stereo not drawn),34.1%
19,NC(=O)c1ccc(-c2nc(-c3ccc4c(c3)OCCO4)c(-c3ccccn3)[nH]2)cc1,40.2%
20,CC1CN(C(=O)Nc2ccccc2C(F)(F)F)c2cccnc2N1 (stereo not drawn),24.7%
21,COc1ccc(CC(N)c2csc(Nc3cc(Oc4ccccc4)ncn3)n2)cc1 (stereo not drawn),56.6% (active)
22,CC(NC(=O)c1ccc(Br)o1)c1ccc(Cl)s1 (stereo not drawn),-46.6%
23,CCCCCCCCCCCCCCCCCCN(C)C,98.2% (active)
24,CC(NC(=O)c1ccc(Cl)o1)c1ccc(C(F)(F)F)cc1 (stereo not drawn),85.3% (active)
25,CC1CCCCC1NC(=O)Cn1ccc(C(F)(F)F)n1 (stereo not drawn),94.9% (active)

# Source: PubChem BioAssay AID1259343 (VanderVen Lab, College of Veterinary Medicine, Cornell …, 2017)
